PubChem BioAssay AID1159580 (chemical genetic matrix, 2015)
Several values for one entry are separate records, joined by “and”; a condition that tells them apart may be missing. Equal values may be shown once. About 2,000 (36%) of roughly 5,500 compounds were called active. About 18% were inconclusive and are not listed. The list shows a part of the results. A number with no mark means an inactive call. Rule as the data show it: active = normalized growth mostly below about 0.91 (no sharp cut-off); inconclusive = no clear call, values can overlap the other calls; inactive = mostly above about 0.92.

Assay: chemical genetic growth profiling, strain panel (AID 1159580);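 also: tested at 20 µM; growth read once vehicle control cultures reached saturation at 30 °C; 1 = growth at the plate median or of vehicle wells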
Conditions: S. cerevisiae deletion strains, growth OD

Which normalized growth (locus YAL013W, strain DEP1, stronger effect = lower value) does the source give for CC(=O)O[C@@H]1C=C[C@@]2(C)C(C[C@@H](OC(C)=O)[C@@]3(C)C4=CC(=O)O[C@@H](c5ccoc5)[C@]4(C)CCC23)C1(C)C (stereo partly specified) here?
Its normalized growth is 1.01.

What about the normalized growth (locus YAL021C, strain ccr4, stronger effect = lower value) of the same compound?
Its normalized growth is 1.

And the normalized growth (locus YAL026C, strain drs2, stronger effect = lower value)?
The normalized growth was 0.985.

What about the normalized growth (locus YAL030W, strain snc1, stronger effect = lower value) of the same compound?
Its normalized growth is 0.99.

And the normalized growth (locus YBL061C, strain skt5, stronger effect = lower value)?
The normalized growth was 0.992.

What about the normalized growth (locus YBR009C, strain hhf1, stronger effect = lower value) of the same compound?
Its normalized growth is 1.

And the normalized growth (locus YBR021W, strain FUR4, stronger effect = lower value)?
Its normalized growth is 1.03.

What about the normalized growth (locus YBR023C, strain chs3, stronger effect = lower value) of the same compound?
Its normalized growth is 1.01.

What about the normalized growth (locus YBR171W, strain sec66, stronger effect = lower value) of the same compound?
The normalized growth was 0.994.

What about the normalized growth (locus YBR229C, strain ROT2, stronger effect = lower value) of the same compound?
The normalized growth was 1.02.

And the normalized growth (locus YBR231C, strain swc5, stronger effect = lower value)?
The normalized growth was 0.99.

And the normalized growth (locus YBR279W, strain paf1, stronger effect = lower value)?
The normalized growth was 1.

And the normalized growth (locus YCL011C, strain gbp2, stronger effect = lower value)?
The normalized growth was 0.982.

And the normalized growth (locus YCL016C, strain dcc1, stronger effect = lower value)?
Its normalized growth is 0.975.

What about the normalized growth (locus YCL029C, strain bik1, stronger effect = lower value) of the same compound?
The normalized growth was 0.0759 (active).

And the normalized growth (locus YCL061C, strain MRC1, stronger effect = lower value)?
The normalized growth was 0.997.

And the normalized growth (locus YCL069W, strain vba3, stronger effect = lower value)?
The normalized growth was 1.02.

What about the normalized growth (locus YCR088W, strain abp1, stronger effect = lower value) of the same compound?
Its normalized growth is 1.01.

What about the normalized growth (locus YDL005C, strain med2, stronger effect = lower value) of the same compound?
Its normalized growth is 0.984.

And the normalized growth (locus YDL035C, strain GPR1, stronger effect = lower value)?
The normalized growth was 0.991.

And the normalized growth (locus YDL040C, strain nat1, stronger effect = lower value)?
The normalized growth was 0.993.

And the normalized growth (locus YDL074C, strain BRE1, stronger effect = lower value)?
Its normalized growth is 0.964.

And the normalized growth (locus YDL101C, strain DUN1, stronger effect = lower value)?
Its normalized growth is 0.998.

And the normalized growth (locus YDL134C, strain PPH21, stronger effect = lower value)?
Its normalized growth is 1.

And the normalized growth (locus YDL185W, strain tfp1, stronger effect = lower value)?
Its normalized growth is 0.0668 (active).

And the normalized growth (locus YDL192W, strain arf1, stronger effect = lower value)?
The normalized growth was 0.0652 (active).

And the normalized growth (locus YDR001C, strain nth1, stronger effect = lower value)?
The normalized growth was 0.993.

And the normalized growth (locus YDR069C, strain doa4, stronger effect = lower value)?
Its normalized growth is 0.996.

What about the normalized growth (locus YDR101C, strain arx1, stronger effect = lower value) of the same compound?
The normalized growth was 0.0671 (active).

What about the normalized growth (locus YDR137W, strain rgp1, stronger effect = lower value) of the same compound?
Its normalized growth is 0.946.

What about the normalized growth (locus YDR150W, strain NUM1, stronger effect = lower value) of the same compound?
Its normalized growth is 1.01.

And the normalized growth (locus YDR159W, strain sac3, stronger effect = lower value)?
Its normalized growth is 0.979.

And the normalized growth (locus YDR162C, strain NBP2, stronger effect = lower value)?
Its normalized growth is 0.964.

What about the normalized growth (locus YDR195W, strain ref2) of the same compound?
Its normalized growth is 0.975.

What about the normalized growth (locus YDR297W, strain sur2, stronger effect = lower value) of the same compound?
Its normalized growth is 0.981.

What about the normalized growth (locus YDR318W, strain mcm21, stronger effect = lower value) of the same compound?
The normalized growth was 0.0639 (active).

And the normalized growth (locus YDR334W, strain swr1, stronger effect = lower value)?
Its normalized growth is 0.988.

And the normalized growth (locus YDR335W, strain msn5, stronger effect = lower value)?
Its normalized growth is 0.986.

And the normalized growth (locus YDR388W, stronger effect = lower value)?
Its normalized growth is 0.0562 (active).

And the normalized growth (locus YDR392W, strain spt3, stronger effect = lower value)?
Its normalized growth is 0.951.

What about the normalized growth (locus YDR502C, strain sam2, stronger effect = lower value) of the same compound?
Its normalized growth is 0.0613 (active).

And the normalized growth (locus YEL003W, strain gim4, stronger effect = lower value)?
The normalized growth was 0.997.

What about the normalized growth (locus YEL037C, strain rad23, stronger effect = lower value) of the same compound?
Its normalized growth is 1.

What about the normalized growth (locus YEL061C, strain CIN8 (second series), stronger effect = lower value) of the same compound?
Its normalized growth is 0.992.

What about the normalized growth (locus YEL061C, strain CIN8, stronger effect = lower value) of the same compound?
Its normalized growth is 1.02.

And the normalized growth (locus YER015W, strain faa2, stronger effect = lower value)?
The normalized growth was 0.991.

And the normalized growth (locus YER016W, strain bim1, stronger effect = lower value)?
Its normalized growth is 1.01.

And the normalized growth (locus YER110C, stronger effect = lower value)?
Its normalized growth is 0.0742 (active).

And the normalized growth (locus YER111C, strain swi4, stronger effect = lower value)?
Its normalized growth is 1.

What about the normalized growth (locus YER155C, strain BEM2 (second series), stronger effect = lower value) of the same compound?
The normalized growth was 1.01.

And the normalized growth (locus YER155C, strain BEM2, stronger effect = lower value)?
The normalized growth was 1.01.

What about the normalized growth (locus YER167W, strain BCK2, stronger effect = lower value) of the same compound?
The normalized growth was 1.01.

And the normalized growth (locus YFR010W, strain ubp6, stronger effect = lower value)?
Its normalized growth is 1.01.

What about the normalized growth (locus YGL078C, strain dbp3, stronger effect = lower value) of the same compound?
Its normalized growth is 0.0566 (active).

And the normalized growth (locus YGL086W, strain mad1, stronger effect = lower value)?
Its normalized growth is 0.0536 (active).

What about the normalized growth (locus YGL167C, strain pmr1, stronger effect = lower value) of the same compound?
The normalized growth was 0.988.

What about the normalized growth (locus YGL173C, strain kem1, stronger effect = lower value) of the same compound?
The normalized growth was 1.02.

And the normalized growth (locus YGL227W, strain vid30, stronger effect = lower value)?
The normalized growth was 1.

And the normalized growth (locus YGL240W, strain doc1, stronger effect = lower value)?
The normalized growth was 1.

And the normalized growth (locus YGL248W, strain PDE1, stronger effect = lower value)?
The normalized growth was 1.02.

And the normalized growth (locus YGL253W, strain hxk2, stronger effect = lower value)?
The normalized growth was 0.971.

And the normalized growth (locus YGR078C, strain PAC10, stronger effect = lower value)?
The normalized growth was 1.02.

And the normalized growth (locus YGR135W, strain pre9, stronger effect = lower value)?
Its normalized growth is 0.0645 (active).

What about the normalized growth (locus YGR229C, strain SMI1, stronger effect = lower value) of the same compound?
Its normalized growth is 0.98.

And the normalized growth (locus YGR252W, strain gcn5, stronger effect = lower value)?
The normalized growth was 0.164 (active).

What about the normalized growth (locus YHR013C, strain ard1, stronger effect = lower value) of the same compound?
Its normalized growth is 0.973.

And the normalized growth (locus YHR027C, strain rpn1, stronger effect = lower value)?
Its normalized growth is 0.983.

What about the normalized growth (locus YHR030C, strain SLT2, stronger effect = lower value) of the same compound?
Its normalized growth is 1.02 and 0.986.

What about the normalized growth (locus YHR079C, strain IRE1 (second series), stronger effect = lower value) of the same compound?
The normalized growth was 0.0734 (active).

What about the normalized growth (locus YHR079C, strain IRE1, stronger effect = lower value) of the same compound?
Its normalized growth is 0.986.

And the normalized growth (locus YHR094C, strain hxt1, stronger effect = lower value)?
Its normalized growth is 0.0578 (active).

What about the normalized growth (locus YHR129C, strain ARP1, stronger effect = lower value) of the same compound?
The normalized growth was 1.01.

What about the normalized growth (locus YHR142W, strain chs7, stronger effect = lower value) of the same compound?
The normalized growth was 0.965.

What about the normalized growth (locus YHR200W, strain rpn10, stronger effect = lower value) of the same compound?
Its normalized growth is 0.0597 (active).

And the normalized growth (locus YIL066C, strain RNR3, stronger effect = lower value)?
Its normalized growth is 1.02.

And the normalized growth (locus YIL073C, strain SPO22, stronger effect = lower value)?
The normalized growth was 1.03.

What about the normalized growth (locus YIL125W, strain kgd1, stronger effect = lower value) of the same compound?
The normalized growth was 0.0589 (active).

What about the normalized growth (locus YIR030C, strain dcg1, stronger effect = lower value) of the same compound?
Its normalized growth is 0.0619 (active).

What about the normalized growth (locus YJL092W, strain hpr5, stronger effect = lower value) of the same compound?
Its normalized growth is 0.987.

What about the normalized growth (locus YJL095W, strain BCK1 (second series), stronger effect = lower value) of the same compound?
Its normalized growth is 0.974.

And the normalized growth (locus YJL095W, strain BCK1, stronger effect = lower value)?
The normalized growth was 0.979 and 0.982.

What about the normalized growth (locus YJL115W, strain asf1, stronger effect = lower value) of the same compound?
The normalized growth was 0.99.

What about the normalized growth (locus YJL129C, strain trk1, stronger effect = lower value) of the same compound?
Its normalized growth is 0.959.

What about the normalized growth (locus YJL134W, strain LCB3, stronger effect = lower value) of the same compound?
The normalized growth was 1.02.

And the normalized growth (locus YJL154C, strain vps35, stronger effect = lower value)?
The normalized growth was 0.989.

And the normalized growth (locus YJL164C, strain tpk1, stronger effect = lower value)?
The normalized growth was 1.

And the normalized growth (locus YJL166W, strain qcr8, stronger effect = lower value)?
Its normalized growth is 1.

What about the normalized growth (locus YJL168C, strain set2, stronger effect = lower value) of the same compound?
Its normalized growth is 0.0579 (active).

What about the normalized growth (locus YJL187C, strain SWE1 (second series), stronger effect = lower value) of the same compound?
The normalized growth was 1.

And the normalized growth (locus YJL187C, strain SWE1, stronger effect = lower value)?
Its normalized growth is 0.994.

And the normalized growth (locus YJR043C, strain POL32, stronger effect = lower value)?
Its normalized growth is 1.04.
